Data taken from PubChem BioAssay AID720567 (Broad Institute, 2013).
Measured potencies and affinities stand elsewhere. Active and inactive are the calls of the source. The rule behind the calls is not given here.

Test: toxicity toward HEK293 cells – cell-based, dry powder samples, cytotoxicity control, dose response (AID 720567)
Settings: plate reader; series mostly up to 15 µM; activity change, negative = cytotoxicity: at the top concentration

Row | SMILES | activity change, negative = cytotoxicity
1 | Nc1nc(=S)c2ncn([C@@H]3O[C@H](CO)[C@@H](O)[C@H]3O)c2[nH]1 | -93.6% (inactive)
2 | Brc1ccc(CSc2nnc(-c3ccccc3)o2)cc1 | -7.34% (inactive)
3 | Cc1cc(=O)[nH]c(N/N=C/c2cc(C)n(CC(F)(F)F)c2C)n1 | -27.8% (inactive)
4 | CC(=O)c1cccc(NC(=O)CSc2ncc(C(=O)Nc3ccccc3)c(=O)n2C)c1 | -4.7% (inactive)
5 | Cc1cc(C)nc(/N=C(\N)Nc2ccc(OCc3ccccc3)cc2)n1 | -3.13% (inactive)
6 | CCN(CC)CCOc1ccc2c(c1)C(=NNC(=O)c1ccccn1)c1cc(OCCN(CC)CC)ccc1-2 | -8.53% (inactive)
7 | CCN(CC)CCCNc1nc2cc(OC)c(OC)cc2c2nc(-c3ccccc3)nn12 | -12.8% (inactive)
8 | CCN(CC)CCC(=O)Nc1cccc2c1C(=O)c1ccccc1C2=O | -5.32% (inactive)
9 | O=C1CCNc2cc3ccccc3cc21 | -12% (inactive)
10 | COc1cc(Nc2c3c(nc4ccccc24)CCCC3)cc(OC)c1OC | 3.16% (inactive)
11 | O=C1CCN(Cc2ccccc2)c2cc3ccccc3cc21 | 47.8% (inactive)
12 | COc1ccc2c(COC(=O)c3cccc(S(=O)(=O)NCC(C)C)c3)cc(=O)oc2c1 | -5.18% (inactive)
13 | Cc1[nH][nH]c(=O)c1C(c1ccc(-c2ccc(Cl)c(Cl)c2)o1)c1c(C)[nH][nH]c1=O | 9.38% (inactive)
14 | Cc1ccc(C(=O)c2cc([N+](=O)[O-])ccc2N2CCOCC2)cc1C | -18.1% (inactive)
15 | CCOc1ccc(S(=O)(=O)NCc2ccccn2)cc1NC(=O)c1ccccc1F | -25% (inactive)
16 | COc1ccc(-c2nnc(SCc3ccccc3)o2)cc1 | -8.12% (inactive)
17 | COc1cc(-c2nnc(SCC3(c4ccc(Br)cc4)OCCO3)o2)cc(OC)c1OC | 18.2% (inactive)
18 | Cc1ccc(/C=N/NC(=O)C2COc3ccccc3O2)s1 (stereo not drawn) | -6.12% (inactive)
19 | COc1ccccc1-c1nnc(SCc2ccccc2)o1 | 3.21% (inactive)
20 | Cc1ccc(Oc2ccc(S(=O)(=O)N3CCOCC3)cc2C(N)=O)c(-n2nc3ccccc3n2)c1 | -27.3% (inactive)
21 | CCCCOc1ccccc1C1CC(=O)NC2=C1C(=O)CCC2 (stereo not drawn) | -19.1% (inactive)
22 | CCCNS(=O)(=O)c1cccc(C(=O)OCc2cc(=O)oc3cc(OC)ccc23)c1 | -7.85% (inactive)
23 | CCOC(=O)c1ccc(Oc2cc(C)nc(SC)n2)cc1 | -26.2% (inactive)
24 | COc1ccccc1OCC(=O)NNC(=O)c1ccoc1C | -0.78% (inactive)
25 | Cc1cnc(NC(=O)c2cc(S(=O)(=O)N(C)C)ccc2N2CCCC2)s1 | 32.1% (inactive)
26 | COc1ccccc1CSc1nnc(-c2ccccc2)o1 | -20% (inactive)
27 | CC(=O)N1CCC(=O)c2cc3ccccc3cc21 | 13.5% (inactive)
28 | O=C(Cc1ccccc1)c1nnc(-c2ccccc2)o1 | 77% (inactive)
